In the library only some 3.8% were active in any assay of this set; here they are far more common.
HSF1 inhib: HSF1 inhibitors in luciferase reporter cells, primary screen, cell-based, NIH3T3, luminescence; NIH3T3-HGL HSE-luciferase, MG132-induced, luminescence 8 h; stronger effect = lower value; activity change, negative = inhibition, % at 7.5 µM (by protocol); hit rate 0.77% among 300,000; AID 2098, 2009;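 active = more than half of replicate wells show activity change below -50%, luminescence cut by over half; inconclusive = some wells, but at most half, below -50%; inactive = no replicate well below -50%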;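 also: luciferase reports HSF-1 transcriptional activity via heat shock element; 0% = median of DMSO wells and -100% = zero luminescence signal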
HSF1 activator: HSF-1 activators, primary screen, NIH3T3-HGL cells, MG132 stress, luminescence, single point. NIH3T3-HGL HSF-1 luciferase reporter, 8 h; 100% = twice DMSO control signal. activation, % at 9 µM. hit rate 1.7% among 300,000;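 active = mean replicate activation of at least 50% with a set share of replicates each reaching 50%; inconclusive = only one of those two conditions met; inactive = mean below 50% and too few replicates reaching it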;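 also: 0% = median of the neutral control wells and 100% = twice that signal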
MITF act: activators of MITF-driven TRPM1 promoter reporter, primary screen, cell-based, SK-MEL-5, luciferase, single point; SK-MEL-5 TRPM1-promoter luciferase, 24 h; % of positive control, neutral wells = 0; activation, % at 12.5 µM; hit rate 0.75% among 300,000; AID 588334, 2011;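 active = mean activation of at least 80% with every replicate also reaching 80%; inconclusive = mean reaches 80% but some replicate falls short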;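 also: 0% = neutral control wells and 100% = parthenolide positive control wells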
Wnt act: Wnt/beta-catenin pathway activators, primary screen, cell-based, plate reader, single point; Wnt/beta-catenin reporter cell assay, activator; activation, % at 9.35 µM; hit rate 1.2% among 300,000; AID 743398, 2014; in the data active = activation above about 30%, passing the limit was not always enough; inconclusive = no clear call, values can overlap the other calls;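 also: 0% = neutral control wells and 100% = positive control wells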
esBAF inh: Bmi1 luciferase reporter increase in mESCs, primary screen, esBAF inhibitor project, mouse ES cells, Bmi1 luciferase knock-in, single point; hit rate 2% among 350,000; reporter increase, % at 12.5 µM; 24 h; 100% = twice the neutral-well signal; AID 602393, 2012; in the data active = activation above about 40%; inconclusive = no clear call, values can overlap the other calls;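 also: 0% = median of the plate's neutral control wells and 100% = double that signal; a rise in the Bmi1 reporter signal indicates esBAF inhibition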
* = called active by the depositor; ? = inconclusive; . = no result given.

SMILES	HSF1 inhib	HSF1 activator	MITF act	Wnt act	esBAF inh
O=C(c1ccc2c(c1)OCO2)N1CCc2ccccc2C1	6	-1	49	23	45*
CCCCc1nnc(NC(=O)C(C)Sc2nc(C)cc(=O)[nH]2)s1 (stereo unspecified)	29	64*	0	.	.
Cc1ccc(-c2csc(NC(=O)COC(=O)c3cccc(S(=O)(=O)N4CCOCC4)c3)n2)cc1	19	36	.	45*	.
C=C(C)CN(CC)c1nc(N)c2c(N)nc3c(c2c1C#N)CC(=O)N3C12CC3CC(CC(C3)C1)C2	18	55*	-3	-38	.
CN(C)C(=O)C[C@H]1CC[C@@H]2[C@H](COc3ccc(NC(=O)c4ccc(F)cc4)cc3C(=O)N2C)O1	.	.	.	.	1
O=C(COC(=O)c1cccs1)c1ccc2c(c1)OCCO2	-52*	-60	46	-2	19
CCCCOC(=O)c1ccc(O)cc1	0	18	24	-1	-12
CN(C)C(=O)C[C@@H]1C=C[C@@H](NC(=O)C2CCC2)[C@H](CO)O1	.	.	.	.	3
Brc1ccc(-c2cn3ccccc3n2)cc1	19	28	22	49*	-23
COc1ccc(Nc2ccnc(Nc3ccc(OC)cc3)n2)cc1	19	31	25	48*	.
Oc1ccc(/C=C/c2ccnc3ccccc23)cc1	68	69*	19	11	30
C[C@H](CO)N1C[C@H](C)[C@@H](CN(C)S(=O)(=O)c2cccs2)Oc2ccc(NS(=O)(=O)c3ccc(Cl)cc3)cc2C1=O	.	.	.	.	0
Cc1ccc(/C=N/NC(=O)c2ccco2)cc1	3	17	.	39*	.
Cn1ccnc1C1CCCCN1C(=O)c1cc(COc2ccc(F)cc2Cl)on1 (stereo unspecified)	-77*	-82	13	0	.
CC1(C)CCCN(Cc2c(O)ccc3c(=O)c(-c4nc5ccccc5s4)c(N)oc23)C1	52	79*	-2	18	31
CNC[C@@H]1Oc2ncc(/C=C/c3ccccc3)cc2C(=O)N([C@H](C)CO)C[C@H]1C	.	.	.	.	-1
COc1ccccc1-c1noc(-c2cc(OC)c(OC)c(OC)c2)n1	3	-6	.	.	4
O=C(N/N=C/c1cc(Br)cs1)c1c[nH]c2ccccc12	18	49	.	24	.
CC(C)CN1CCC(=O)N([C@H](CSc2ccc(Br)cc2)Cc2ccccc2)CC1	7	-1	12	-3	.
Oc1ccc(/C=N/Nc2ncnc3nc[nH]c23)cc1	-7	9	-2	1	0
Cc1ccc2oc(Nc3nc(C)c(C)c(C)n3)nc2c1	-4	5	.	41*	.
CC(=O)c1cccc(N=Cc2c(O)c3ccccc3oc2=O)c1	74	106*	-6	0	-3
CC1(C)CC(=O)C2=C(C1)N1C(=C(C#N)C2c2ccccc2Cl)N=C(N)c2ccccc21 (stereo unspecified)	23	28	1	-3	6
CC1CC(C)CN(CCCNC(=O)c2ccc3nc(N4CCOCC4)sc3c2)C1 (stereo unspecified)	0	-11	.	0	-1
CCc1cccc(NC(=O)COC(=O)/C=C/c2cccs2)c1	-52*	-62	-3	-3	7
SMILES	HSF1 inhib	HSF1 activator	MITF act	Wnt act	esBAF inh
COc1cc(OC)c(N(C)C(=O)CCNC(=O)Cn2cnc3ccccc3c2=O)cc1Cl	-2	5	-1	.	-8
CC1CCN(c2ccc(NC(=O)c3cccnc3)cc2)CC1	17	25	.	37*	32
Cc1nc(SCC(=O)Nc2ccc3c(c2)OCO3)c(C#N)c2c1CCCC2	-3	3	27	3	35
O=[N+]([O-])c1ccc(S(=O)(=O)N2CCSC2c2ccco2)cc1 (stereo unspecified)	19	51*	3	0	.
Brc1ccccc1OCCCOc1cccc2cccnc12	20	40	.	17	77*
CCS(=O)(=O)Nc1ccc2c(c1)C(=O)N(C)[C@H]1CC[C@H](CC(=O)OC)O[C@H]1CO2	.	.	.	.	3
C=CCn1c(SCC(=O)Nc2ccc3c(c2)OCO3)nnc1-c1cc(Br)ccc1O	1	7	-11	47*	6
C[C@@H]1CN([C@@H](C)CO)C(=O)c2cc(C#CCN(C)C)cnc2O[C@H]1CN(C)C(=O)CCN1CCCCC1	.	.	.	.	4
